Results: PubChem BioAssay AID455 (Sanford-Burnham Center for Chemical Genomics, 2006)
About 20 (0.2%) of roughly 10,000 compounds were called active.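 Rule for the calls: active = a compound raising TNF-alpha-driven VCAM-1 surface staining, with its hit status upheld on visual or statistical review; inactive = the rest, including hits rejected on review.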 Only a selection was taken, and actives are over-represented in it overall.

Assay: boosters of cytokine-driven VCAM-1 levels – cell-based, plate reader, pooled HUVEC, TNFa stimulus (AID 455);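 for augmentation: 0% = TNFa plus DMSO wells and 100% = a visually confirmed top hit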
Conditions: HUVEC TNFa-induced VCAM-1 immunofluorescence; stronger effect = higher value,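 tested at 5 µM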

SMILES | augmentation
Cc1cccc(N2CCc3c2nc2ccccc2c3N)c1 | inactive
O=C(Cn1ncc2c3ccccc3n(Cc3ccc(F)cc3)c2c1=O)N1CCC2(CC1)OCCO2 | inactive
COc1ccccc1/C=C1/C(=N/O)C2CCN1CC2 | 81.5% (active)
COc1ccc(C2SCC(=O)Nc3c2c(=O)[nH]n3C2CCCCCC2)cc1OC (stereo not given) | inactive
O=C(CCCOc1ccc(Cl)cc1Cl)N1CCC2(CC1)OCCO2 | inactive
